Laboratory results taken from PubChem BioAssay AID488890 (Southern Research Specialized Biocontainment Screening …, 2010).
The whole screen tested about 320,000 compounds, of which about 1,300 (0.41%) were called active. Roughly 3% stayed inconclusive and do not appear here. The rule behind the calls is not given here. A selection follows. Results with a measured potency or affinity are listed apart.

Assay: growth inhibition of non-replicating M. tuberculosis (AID 488890);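 note: plate controls were DMSO cells for no effect and high antibiotic wells for full effect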
Settings: Mycobacterium tuberculosis non-replicating, at 25 µM, stronger effect = higher value

SMILES | inhibition
COc1cccc(-c2nc(CS(=O)(=O)CC(=O)NCCCN3CCN(C)CC3)c(C)o2)c1 | -1.26%
C/C(=N\N=C1\NC(=O)C(CC(=O)Nc2ccc(C)c(Cl)c2)S1)C(C)(C)C (stereo not given) | 38.8%
CCCn1c2c(c(O)c(C(=O)Nc3ccc(OC)cc3)c1=O)CCCC2 | 11.5%
CC1(C(=O)NC(=S)N(CCC#N)Cc2cccnc2)CC1(Cl)Cl (stereo not given) | 12.4%
Cc1ccc(NC(=O)COC(=O)CC2CC3CCC2C3)cc1S(=O)(=O)N1CCOCC1 (stereo not given) | 9.66%
COC(=O)CCN1CCN(S(=O)(=O)c2ccccc2Br)CC1 | -21.4%
COc1ccccc1/C=N/Nc1nc(C)cc(C)n1 | 20.8%
O=[N+]([O-])c1ccccc1/C=N/Nc1nc(N2CCCC2)nc(N2CCCC2)n1 | 18.8%
Cc1cc(N/N=C/c2ccc(O)cc2O)nc(N2CCOCC2)n1 | 6.6%
COc1ccc(/C=N/Nc2cc(C)nc(N3CCOCC3)n2)c(OC)c1 | -23.5%
COc1ccc(OC)c(/C=N/Nc2cc(C)nc(N3CCOCC3)n2)c1 | 8.92%
Cc1cc(C)n(-c2ccccc2[N+](=O)[O-])n1 | 24.1%
Cc1cc(N/N=C/c2ccc(O)cc2O)nc(-c2ccccc2O)n1 | 0.04%
COc1ccccc1/C=N/Nc1cc(C)nc(N2CCOCC2)n1 | 8.69%
O=C(CSc1ncccc1C(=O)O)NC1CCCCCCC1 | -1.94%
Cc1cc(C)c(C)c(S(=O)(=O)NC(C(=O)O)C(C)C)c1C (stereo not given) | -1.77%
Cc1cc(C)c(NC(=S)N2CCC(N(C)CC3CCCO3)CC2)c(C)c1 (stereo not given) | -2.45%
O=C(C[n+]1cccc(Br)c1)c1ccc(-c2ccccc2)cc1 | 31.7%
CCCc1cc(C(=O)N2CCCC(N3CCN(c4ccccc4C)CC3)C2)n(C)n1 (stereo not given) | 8.14%
COc1ccccc1C(=O)NCCC(=O)Nc1ccc(S(=O)(=O)N2CCC(C)CC2)cc1 | 27.4%
Cc1cccc(C)c1NC(=O)CSc1nnc(Cc2ccccc2)o1 | -8.32%
Cc1ccc(NC(=O)CSc2nnc(-c3ccco3)o2)cc1 | 27.5%
Cc1ccc(NC(=O)CSc2nnc(Cc3ccccc3)o2)c(C)c1 | 79.6%
Cc1ccc(NC(=O)CCSc2nnc(C)o2)cc1 | 9.37%
CCNC(=O)CCSc1nnc(-c2ccco2)o1 | -8.15%
CC(=O)Nc1ccc(C(=O)CSc2nnc(Cc3ccccc3)o2)cc1 | 38.2%
O=C(CN1CCN(CCN2C(=O)c3cccc4cccc(c34)C2=O)CC1)c1ccc(F)cc1 | 79.3%
Cc1ccc(NC(=O)C2=NNC(=O)CC2)cc1S(=O)(=O)Nc1ccc(SC(F)F)cc1 | 6.44%
CC1CN(S(=O)(=O)c2cccc(C(=O)OCC(=O)N3CCCCCC3)c2)CC(C)O1 (stereo not given) | -8.29%
COc1ccc2c(c1OC)C(=O)N(c1cccc(C)c1)C2 | -2.97%
